The supplement of paper PMC6555819

Experiments:
Test in all cases: PBM binding z-score (relative to random genomic background probes); higher = stronger binding; sequences stand for … in GC…GCGATTGACAGCGTAGAATGAAGG
[1] = system: FXR:RXRa (NR concentration 270 nM, RXRa partner concentration 90 nM)
In short: (§1)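 Binding buffer was PBS pH 7.4 with 2% milk, 0.02% Triton X-100, 1 mM DTT, 0.2 mg/mL BSA and 0.4 mg/ml salmon testes DNA. In it, ligand-free nuclear receptor dimers were incubated 1 h on custom Agilent 4×180K protein-binding microarrays carrying double-stranded probes. Antibodies against each partner (one per run) detected binding, and z-scores were calculated against random background probes after regression normalization of scanned fluorescence.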

[2] = system: LXRa:RXRa (NR concentration 270 nM, RXRa partner concentration 90 nM)
In short: as §1

[3] = system: LXRa homodimer (NR concentration 270 nM)
In short: as §1

[4] = system: LXRb:RXRa (NR concentration 270 nM, RXRa partner concentration 90 nM)
In short: as §1

[5] = system: LXRb homodimer (NR concentration 270 nM)
In short: as §1

[6] = system: PPARa:RXRa (NR concentration 270 nM, RXRa partner concentration 90 nM)
In short: as §1

[7] = system: PPARg:RXRa (NR concentration 180 nM, RXRa partner concentration 90 nM)
In short: as §1

[8] = system: PPARg:RXRa 270nM:90nM, anti-RXR (NR concentration 270 nM, RXRa partner concentration 90 nM)
In short: as §1

[9] = system: PPARg:RXRa 30nM:10nM, anti-RXR (NR concentration 30 nM, RXRa partner concentration 10 nM)
In short: as §1

[10] = system: PPARg:RXRa 90nM:30nM, anti-RXR (NR concentration 90 nM, RXRa partner concentration 30 nM)
In short: as §1

Sequence | PBM binding z-score [1] | PBM binding z-score [2] | PBM binding z-score [3] | PBM binding z-score [4] | PBM binding z-score [5] | PBM binding z-score [6] | PBM binding z-score [7] | PBM binding z-score [8] | PBM binding z-score [9] | PBM binding z-score [10]
CATAGTTGGTCAGGAGGTCACACACCGGATATGA | 3.73 | 3.38 | 1.98 | 3.28 | 0.669 | 4.18 | 3.64 | 3.65 | 1.73 | 3.1
ACTAGTTGGTCAGCTGAGTTCACACACAATTCGG | 1.06 | 1.59 | 1.72 | 1.59 | 0.275 | 1.65 | 0.747 | 0.792 | 0.098 | 0.251
GCTGCTAGGTCAACTGATGGACAGCTAAAGCTCG | 3.98 | 2.38 | -0.308 | 1.66 | 0.0379 | 3.46 | 2.8 | 2.99 | 0.269 | 1.92
CCAGACAGGCGAGAAGGTAACTCAGCCTCGATTA | -0.951 | -0.595 | -0.499 | -0.97 | -1.31 | -0.764 | -0.0182 | -0.949 | -0.723 | -0.947
ACTTACGGGTCAACGTGGTTATAGCACGCGTATA | 6.4 | 4.01 | 0.422 | 3.75 | 0.534 | 5.52 | 5.08 | 5.39 | 1.88 | 4.03
ACTATTAGTTGACTTAGGGCACCCGATACGACGC | -0.0668 | -0.208 | 0.0685 | -0.198 | 0.757 | -0.213 | 0.894 | 0.204 | 0.268 | 0.525
AGTCAAAGTTCAGGACGAGGAAACGTAAAGCACG | 3.83 | 3.6 | 0.784 | 1.92 | 0.307 | 3.21 | 5.02 | 5.02 | 2.33 | 4.27
CCTATTAATTGACCATAAGGGCAACCGAAGCTCG | 0.865 | 0.6 | 1.66 | 0.747 | 0.711 | 0.737 | 0.586 | 0.878 | 0.302 | 0.73
CGAACTAGGTCAAGGACAGTGAATCTCCGCACGC | 3.29 | 2.29 | 0.163 | 1.51 | -0.597 | 4.64 | 7.4 | 6.24 | 3.8 | 6.11
AGGACGAGGGCAATGAGTTGATAGCACGGGTGGC | 0.665 | 0.175 | -0.256 | -0.148 | -0.403 | 0.903 | 1.12 | 0.232 | -0.168 | -0.187
CTACAAAGGTGAACAAGGTCGTTGATTACTATTC | 2.91 | 2.94 | 0.453 | 3.1 | -0.0435 | 4.39 | 3.3 | 3.46 | 0.912 | 2.84
GATACAGGGTCAGCTAGAGGCCAGAATATGGAAA | 4.72 | 2.63 | -0.176 | 2.61 | -0.466 | 4.48 | 3.78 | 3.14 | 1.04 | 2.25
TCTTGTAGATCAACAGGAGGTTAAGAAAGATCGA | 0.227 | 1.19 | 0.133 | 0.709 | -0.3 | 1.22 | -0.0134 | 1.2 | 2.19 | 1.56
TCAGCCAGGTGAAGGTAACTCAGGTACGCAGTCG | 0.00852 | 1.19 | -0.431 | 0.138 | -1.48 | 0.696 | 0.4 | 1.32 | 2.09 | 1.5
GCAGACAGGTGAAATGCAGGTAACTCAGGGTGGC | -0.157 | 0.0887 | -0.625 | -0.157 | -0.898 | 1.23 | 0.71 | 0.196 | -0.445 | 0.00263
TCTCGGAGGACGCGAAGGTCAGAGCTTTCCAGAG | 0.524 | 0.815 | -0.319 | 0.715 | -1.33 | 1.69 | -0.182 | 1.06 | 1.62 | 1.21
ATCTCTAGGTAGAAGTTCAGTGAATCCCGAGGAT | 0.0471 | 0.223 | 0.0969 | 0.0752 | 0.257 | 2.6 | 4.33 | 5.62 | 4.14 | 5.52
ACTAGCAGGCCAAGTTTGGGTTACTCAAACAAAG | -0.336 | -0.429 | -0.394 | -0.296 | -0.552 | -0.051 | -0.32 | -0.325 | -0.354 | -0.657
CAAACTAGGTCACAGAGGTCAAAGTACGTGCGTA | 7.52 | 6.76 | 7.47 | 6.46 | 2.46 | 6.64 | 10.3 | 8.39 | 6.94 | 8.5
CCTACTGGGCCAAGGTCACTGATCAGTCAAAGCA | 3.03 | 2.64 | 0.281 | 2.79 | -0.518 | 4.1 | 4.17 | 4.62 | 2.22 | 3.93
CCGACTGGGGCAGAAAGTTTACCATACCATCCGG | -0.706 | -0.595 | -0.267 | -0.494 | -0.896 | -0.213 | 0.681 | 0.251 | -0.507 | -0.116
GATACAGGGTCAGCTAGAGGCCAGACTATGGAAA | 4.52 | 2.92 | -0.325 | 2.4 | 0.0441 | 4.49 | 4.01 | 3.55 | 1.29 | 2.19
CAAACTAGGTCACCGGACGGTCAAAGTCCGCATG | 4.83 | 4.33 | 1.97 | 3.09 | 0.428 | 5.37 | 9.09 | 7.27 | 5.34 | 6.89
